Assay outcomes deposited in PubChem by National Center for Advancing Translational Sciences (NCATS).
TRb SRC2 PPI: inhibitors of human thyroid hormone receptor beta-SRC2 interaction | P10828 | TRbeta-SRC2 peptide binding, fluorescence polarization; receptor liganded with 1 µM T3 | Potency, µM (titrated, usually from 106 µM), for inactives: at the top dose activity change, negative = inhibition, actives largely listed as inhibitors | actives 0.065% (n = 280,000);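 also: plate controls were bound peptide for no effect and peptide without receptor for full effect; nearly all actives have a fitted effect of over 50% in size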
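Compounds were added to 0.6 uM TRb ligand-binding domain and 20 nM Texas Red-labeled SRC2 peptide in Tris buffer containing 1 uM T3, incubated 5 hr at ambient temperature, then read by fluorescence polarization.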
WRN helicase inh-1: blocks human WRN helicase; Potency, µM (titrated, usually from 114 µM), for inactives: at the top dose activity change, negative = inhibition, most hits filed as inhibitors; Q14191; WRN helicase unwinding, fluorescent forked duplex, kinetic; actives 0.46% (n = 360,000); AID 651768; also: % is scaled to controls: 0 for no effect and ±100 for the full control effect; nearly all actives have a fitted effect of over 55% in size
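Fluorescence dequenching readout, ex 525 nm/em 598 nm, kinetic mode: forked duplex DNA (100 nM final) with adjacent fluorophore and quencher unwound by WRN (20 nM final) with 2 mM ATP. Compound preincubation 15 min, room temperature.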
TR SRC2 fluor cs: Texas Red fluorescence interference in TRb-SRC2 counter-screen. actives 0.29% (n = 280,000). Potency, µM (series often up to 106 µM), for the others: top-dose fluorescence change, negative = quenching. TRb/SRC2 Texas Red total fluorescence interference. AID 1479; active = well fitted curve in either direction with a large enough effect; inconclusive = small, poorly fitted or top-dose-only effect; also: % is scaled to controls: 0 for no effect and ±100 for the full control effect
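Flags fluorescent or light-absorbing compounds by total fluorescence, S + 2P, at 555 nm excitation and 632 nm emission. Mixture: 20 nM Texas Red SRC2 peptide, 0.6 uM human TRb LBD, 1 uM T3, 5% DMSO; compound exposure 5 h at ambient temperature.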
BLM helicase inh-1: blocks DNA unwinding by human BLM helicase; actives 0.2% (n = 350,000); P54132; recombinant BLM DNA unwinding, fluorescence dequenching; Potency, µM (doses to about 56.1 µM), without a hit: top-dose activity change, negative = inhibition, actives largely listed as inhibitors; AID 2528;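 also: plate controls were vehicle for no effect and no enzyme for full effect; nearly all actives have a fitted effect of over 35% in size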
APE1 inh: inhibitors of human APE1 endonuclease | P27695 | recombinant APE1, TAMRA/BHQ-2 abasic DNA cleavage fluorescence | Potency, µM (top dose mostly 65.8 µM), without a hit: top-dose activity change, negative = inhibition, most hits filed as inhibitors | actives 0.35% (n = 350,000);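 also: plate controls were vehicle for no effect and reference inhibitor for full effect; nearly all actives have a fitted effect of over 55% in size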
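Kinetic fluorescence read (525 ex/598 em nm, three reads 60 s apart) of AP-site incision; signal = third minus first read. Enzyme 0.75 nM, dual-labelled THF duplex 50 nM, compound preincubation 15 min RT.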
RECQ1 helicase: blocks DNA unwinding by human RECQ1 | RECQ1 DNA unwinding, red fluorescence kinetic read | AID 2549 | actives 0.54% (n = 240,000) | Potency, µM (titrated, usually from 57.3 µM), without a hit: at the highest dose activity, negative = inhibition, usual class: inhibitors | P46063;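 also: plate controls were vehicle for no effect and no enzyme for full effect; nearly all actives have a fitted effect of over 30% in size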
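50 nM RECQ1T1 preincubated 15 min with compound in Tris pH 8.0 buffer with MgCl2, DTT, Tween-20 and 2.5 ug/ml poly(dI-dC); started with 200 nM TAMRA/BHQ-2 forked duplex and 2 mM ATP. Unwinding read as fluorescence (525/598 nm), two reads 2 h apart.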
WRN helicase inh-2: WRN helicase inhibition, cherry-pick retest. WRN helicase DNA unwinding, fluorescence kinetic. actives 63% (n = 610). Potency, µM (titrated, usually from 57.1 µM), without a hit: at the highest dose activity, negative = inhibition, hits mostly inhibitors. shares compounds with WRN helicase inh-1; also: nearly all actives have a fitted effect of over 65% in size
TO displacement: binds DNA, flagged in WRN inhibitor counterscreen; shares compounds with WRN helicase inh-1; actives 10% (n = 610); AID 720499; thiazole orange DNA binding displacement, fluorescence; Potency, µM (highest dose often 57.1 µM), for inactives: at the top dose activity change, negative = inhibition, actives largely listed as inhibitors;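 also: drop in dye fluorescence marks compound binding to DNA; % is scaled to controls: 0 for no effect and ±100 for the full control effect; nearly all actives have a fitted effect of over 60% in size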
BLM helicase inh-2: counter-screen for WRN helicase inhibitors: human BLM helicase inhibition. Potency, µM (doses to about 57.1 µM), inactives show at the highest dose activity change, negative = inhibition, hits mostly inhibitors. actives 60% (n = 610). Recombinant BLM helicase DNA unwinding, red fluorescence. shares compounds with WRN helicase inh-1; also: nearly all actives have a fitted effect of over 60% in size
* = called active by the depositor; [ ] = another dose, or the depositor's remark. Shown are actives, neighbours in structure and some others; about 0.91% of the full set was active somewhere. Unless noted, calls follow the shape of the dose curve; as a rule, active = well fitted curve in the direction sought with a large enough effect; inconclusive = small, poorly fitted or top-dose-only effect, or another doubt; inactive = no such curve, though single readings can be large; an effect the other way counts as inactive or inconclusive. Potency is read from the fitted curve at half-maximal effect.

Screening COc1ccc(OC)c(NC(=O)COC(=O)CCc2nc3ccccc3c(=O)[nH]2)c1 returned WRN helicase inh-1 inconclusive, APE1 inh -9%, WRN helicase inh-2 inconclusive, TO displacement -13% and BLM helicase inh-2 inconclusive.
`N=C1S/C(=C\c2ccc(-c3cccc(Cl)c3)o2)C(=O)N1c1nccs1` gave TRb SRC2 PPI -7%, WRN helicase inh-1 45µM*, TR SRC2 fluor cs 0%, BLM helicase inh-1 inconclusive, APE1 inh 20%, RECQ1 helicase -1%, WRN helicase inh-2 22µM*, TO displacement 17µM* and BLM helicase inh-2 7.6µM*.
For COc1ccc(-n2nc3cc(C)c(N)c(Br)c3n2)cc1 the results were TRb SRC2 PPI inconclusive, WRN helicase inh-1 45µM*, TR SRC2 fluor cs -28%, BLM helicase inh-1 -6%, APE1 inh -5%, RECQ1 helicase -11%, WRN helicase inh-2 -5%, TO displacement -20% and BLM helicase inh-2 -9%.
`CCOC(=O)OCC1OC(C#Cc2ccc(C)cc2C)C=CC1OC(=O)OCC` (stereo unspecified) gave TRb SRC2 PPI 7%[11.2 µM], TR SRC2 fluor cs -1%[11.2 µM], BLM helicase inh-1 -2%[12.4 µM], APE1 inh inconclusive and RECQ1 helicase 17%[11.5 µM].
CC(C)Nc1nc(N)nc(Cl)n1 was read as TRb SRC2 PPI -2%[201 µM] and TR SRC2 fluor cs 0%[201 µM].
Screening COc1cc(/C=C2/SC(=S)N(Cc3ccccc3)C2=O)cc(Cl)c1O returned WRN helicase inh-1 -128%, BLM helicase inh-1 3%, APE1 inh -33%, WRN helicase inh-2 1.5µM*, TO displacement inconclusive and BLM helicase inh-2 2.7µM*.
Screening COc1ccc(S(=O)(=O)Nc2ccc(O)c(Sc3ncn[nH]3)c2)cc1 returned TRb SRC2 PPI 2%, WRN helicase inh-1 -8%, TR SRC2 fluor cs -2%, BLM helicase inh-1 4%, APE1 inh inconclusive and RECQ1 helicase 1%.
Screening CC(C)c1ccc(N2C(=O)/C(=C/N(C)C)SC2=S)cc1 returned TRb SRC2 PPI inconclusive, WRN helicase inh-1 20µM*, TR SRC2 fluor cs 28µM*[fluorescent], BLM helicase inh-1 35%, APE1 inh 28µM*, RECQ1 helicase 32µM*, WRN helicase inh-2 12µM*, TO displacement -20% and BLM helicase inh-2 14µM*.
Cc1ccc(C)n1/N=C1/NC(=O)CS1 was read as TRb SRC2 PPI 3%, WRN helicase inh-1 16µM*, TR SRC2 fluor cs 2%, BLM helicase inh-1 inconclusive, APE1 inh inconclusive, RECQ1 helicase inconclusive, WRN helicase inh-2 24µM*, TO displacement -9% and BLM helicase inh-2 5.4µM*.
For NC(=O)N[C@H]1NC(=O)NC1=O the results were TRb SRC2 PPI 3%[53 µM], TR SRC2 fluor cs -3%[53 µM], BLM helicase inh-1 -4%[21.4 µM] and RECQ1 helicase inactive.
For Cc1cc(C)c(S(=O)(=O)/N=C2\C=C(Nc3ccc(C(=O)O)cc3)C(=O)c3ccccc32)c(C)c1 the results were WRN helicase inh-1 89µM*, BLM helicase inh-1 inconclusive, APE1 inh -22%, WRN helicase inh-2 22µM*, TO displacement inconclusive and BLM helicase inh-2 15µM*.
Screening CC(C)(C)C1(O)CCN2CC3c4ccccc4CCc4cccc(c43)C2C1 (stereo unspecified) returned APE1 inh 16%.
Screening CSc1ccc(/C=N/Nc2cccc(C(=O)O)c2)cc1 returned TRb SRC2 PPI -7%, WRN helicase inh-1 11µM*, TR SRC2 fluor cs -15%, BLM helicase inh-1 147%, APE1 inh 2.2µM*, RECQ1 helicase 32µM*, WRN helicase inh-2 4.8µM*, TO displacement inconclusive and BLM helicase inh-2 3µM*.
Screening COC(=O)CC1Oc2cc3oc4c(c3cc2O1)C(=O)CC(C)(C)C4 (stereo unspecified) returned TRb SRC2 PPI 2%, TR SRC2 fluor cs -1%, BLM helicase inh-1 2%, APE1 inh 10% and RECQ1 helicase -6%.
CCn1nc(C(=O)OCC(=O)Nc2ncc(Cl)c(C)c2Cl)c2ccccc2c1=O was read as TRb SRC2 PPI 4%, WRN helicase inh-1 inconclusive, TR SRC2 fluor cs 2%, BLM helicase inh-1 -21%, APE1 inh 0%, RECQ1 helicase -15%, WRN helicase inh-2 -29%, TO displacement -12% and BLM helicase inh-2 inconclusive.
`CSc1nc(SCC(=O)O)c2sc3nc(-c4ccccc4)c4c(c3c2n1)CCC4` gave TRb SRC2 PPI 6%, WRN helicase inh-1 inconclusive, TR SRC2 fluor cs -7%, BLM helicase inh-1 -16%, APE1 inh inconclusive and RECQ1 helicase -19%.
For C=CCn1c(SCC(=O)Nc2ccc(N(C)C)cc2)nnc1-c1cccc(C)c1 the results were TRb SRC2 PPI 3%, WRN helicase inh-1 -28%, TR SRC2 fluor cs 0%, BLM helicase inh-1 -6%, APE1 inh -3% and RECQ1 helicase inactive.
For O=C1C(=Cc2cn(-c3ccccc3)nc2-c2ccc(OCc3ccccc3)cc2)SC(=S)N1CCS(=O)(=O)O the results were WRN helicase inh-1 25µM*, WRN helicase inh-2 11µM*, TO displacement -29% and BLM helicase inh-2 6.8µM*.
`O=C(COc1ccc(/C=N/NC(=O)c2ccccc2O)cc1)Nc1ccc([N+](=O)[O-])cc1` gave TRb SRC2 PPI 3%, WRN helicase inh-1 17µM*, TR SRC2 fluor cs 1%, BLM helicase inh-1 -22%, APE1 inh 1%, RECQ1 helicase 0%, WRN helicase inh-2 11µM*, TO displacement inconclusive and BLM helicase inh-2 4.8µM*.
CC1=C(C(=O)Nc2ccccc2)C(c2ccc[nH]2)n2ncnc2N1 (stereo unspecified) was read as TRb SRC2 PPI -5%, TR SRC2 fluor cs inconclusive, BLM helicase inh-1 -30%, APE1 inh -39%, WRN helicase inh-2 7.6µM*, TO displacement inconclusive and BLM helicase inh-2 1.1µM*.
`Cc1ccc(S(=O)(=O)CCC(=O)OCC(=O)N(Cc2ccccc2)C(C)C)cc1` gave WRN helicase inh-1 -3% and APE1 inh -8%.
For COc1cc([N+](=O)[O-])cc(/C=C2/SC(=S)N(Cc3ccccc3)C2=O)c1O the results were WRN helicase inh-1 2.7µM*, BLM helicase inh-1 inconclusive, APE1 inh -21%, WRN helicase inh-2 7.6µM*, TO displacement 14µM* and BLM helicase inh-2 5.4µM*.
